Source: PubChem BioAssay AID1030 (National Center for Advancing Translational Sciences (NCATS), 2008)
Several values for one entry are separate records, joined by “and”; a condition that tells them apart may be missing. Identical values can stand only once. In all, about 220,000 compounds went through this assay and about 16,000 (7.3%) were called active. About 25% were inconclusive and are not listed. The call rests on the fitted dose curve; in most records, active means well fitted inhibition curve with a large enough effect (not every such curve was filed as active); inconclusive means small, poorly fitted or top-dose-only effect, or another doubt; inactive means no such curve, though single readings can be large or run the other way. The full list was thinned out, with actives kept by preference. Where a structure was tested more than once in an assay, its records may differ in their call.

What follows are compounds tested against Aldehyde dehydrogenase 1A1 (Homo sapiens) (UniProt P00352) (assay: qHTS Assay for Inhibitors of Aldehyde Dehydrogenase 1 (ALDH1A1)). Settings: Purified ALDH1A1, NADH fluorescence, propionaldehyde substrate; series mostly up to 75.3 µM; activity, negative = inhibition: at the top concentration.
Potency means the concentration at half of the fitted maximal effect.
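Wherever activity, negative = inhibition is given: plate controls were no enzyme wells and a reference inhibitor.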

Sequence of Aldehyde dehydrogenase 1A1 (Homo sapiens) (P00352 whole entry, looked up): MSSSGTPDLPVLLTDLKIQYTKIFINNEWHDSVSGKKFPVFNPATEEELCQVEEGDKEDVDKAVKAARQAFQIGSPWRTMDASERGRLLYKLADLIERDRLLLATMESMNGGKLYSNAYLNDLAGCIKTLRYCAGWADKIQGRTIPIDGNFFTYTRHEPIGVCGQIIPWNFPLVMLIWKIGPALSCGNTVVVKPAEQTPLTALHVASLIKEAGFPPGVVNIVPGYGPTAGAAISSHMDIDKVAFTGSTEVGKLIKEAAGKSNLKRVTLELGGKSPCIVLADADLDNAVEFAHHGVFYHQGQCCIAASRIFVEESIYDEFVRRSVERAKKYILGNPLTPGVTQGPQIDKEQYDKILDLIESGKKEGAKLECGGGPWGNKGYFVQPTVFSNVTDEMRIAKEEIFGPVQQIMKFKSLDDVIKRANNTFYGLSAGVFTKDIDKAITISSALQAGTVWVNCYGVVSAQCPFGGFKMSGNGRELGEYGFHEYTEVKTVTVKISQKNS

SMILES | activity, negative = inhibition | Potency
Cc1ccc(NN=C2C(=O)OC(C)(C)OC2=O)c(C)c1 | – | 10 µM (active)
O=C(c1cc(S(=O)(=O)N2CCOCC2)ccc1F)N1CCC2(CC1)OCCO2 | -0.0979% (inactive) | –
CCOc1ccc(CN(CCCl)CCCl)cc1C(=O)OC | -5.9% (inactive) | –
c1ccc2c(c1)[I+]c1ccccc1-2 | -5.77% (inactive) | –
Cc1cc(C=C2C(=O)NC(=O)NC2=O)c(C)n1-c1ccncc1 | – | 14.1 µM (active)
CC(=O)O[C@H]1CC[C@@]2(C)[C@@H](CC[C@H]3[C@H]2CC(=O)[C@]2(C)[C@@H]3C[C@@H](N3CC3)[C@H]2C(C)=O)C1 | 6.14% [at 13.5 µM] (inactive) | –
CN[C@@H]1C[C@H]2O[C@@](C)([C@@H]1OC)n1c3ccccc3c3c4c(c5c6ccccc6n2c5c31)C(=O)NC4 | -5.83% [at 13.5 µM] (inactive) | –
C[N+]1(C)CCOC(O)(c2ccc(-c3ccc(C4(O)C[N+](C)(C)CCO4)cc3)cc2)C1 (configuration not stated) | – | inactive and 14.1 µM (active)
Cc1ccc(N(C)C(=O)Oc2cccc3ccc(C)nc23)cc1 | 6.33% (inactive) | –
COc1ccc2c3c1OC1CC(O)C=C[C@@]31CCN(C)C2 (some centres not stated) | -2.76% (inactive) | –
COc1ccc(CCn2c(O)c(C=NCCCn3ccnc3)c(=O)[nH]c2=O)cc1OC | 6.68% (inactive) | –
CCCCC#N | 3.32% (inactive) | –
CN(C)C(=O)NC(O)C(Cl)(Cl)Cl (configuration not stated) | 10.9% (inactive) | –
c1csc(CN2CC3(CCNCC3)C2)n1 | 0.181% (inactive) | –
O=c1c2ccccc2nc(-c2ccc(Cl)cc2Cl)n1-c1ccncc1 | – | inactive
CCN(CC)C(=O)c1ccc(NC(=O)c2cc(-n3cnnc3)ccc2Cl)cc1 | – | 25.1 µM (active)
CNC(=S)N/N=C1\C2CN3CCN(C2)CC1(c1ccccc1)C3 | -2.12% (inactive) | –
c1cncc(CNCCc2c[nH]c3ccccc23)c1 | -3.63% (inactive) | –
CC(C)CCC1(CCN)C(=O)NC(=O)NC1=O | 0.154% [at 13.5 µM] (inactive) | –
c1ccc(Cc2nn3c(Cn4cnc5ccccc54)nnc3s2)cc1 | – | 2.24 µM (active)
C=CCN(CC=C)C(=O)Nc1ccc(OCC)cc1 | 2.89% (inactive) | –
Nc1ccc(C(=O)N/N=C2/CN3CCC2CC3)cc1 | -2.99% (inactive) | –
CCN(CC)CCn1ncc2c(N)ncnc21 | 1.51% [at 13.5 µM] (inactive) | –
COc1ccccc1N=Nc1c(O)[nH]c(=S)[nH]c1=O | -12% (inactive) | –
O=c1[nH]c(=O)n(Cc2ccccc2)c(O)c1/C=N/Nc1c(F)c(F)c(F)c(F)c1F | – | inactive
CC1=C(C(=O)Nc2ccccc2)SCCO1 | -8.55% (inactive) | –

SMILES | activity, negative = inhibition | Potency
CCN1CCN(C(=O)Cc2coc3cc(C)cc(C)c23)CC1 | 3.22% (inactive) | –
CN1C2C=C(N(C(=O)c3ccc(Cl)cc3)c3ccccc3)CC1CC2 (configuration not stated) | 6.47% (inactive) | –
CCc1nnc(NS(=O)(=O)c2ccc(N=Cc3c(O)n(-c4ccccc4)c(=O)[nH]c3=O)cc2)s1 | -1.28% (inactive) | –
NC(=O)Nc1cccc(C(F)(F)F)c1 | 9.13% (inactive) | –
BrC1C(Br)C(Br)C(Br)C(Br)C1Br (configuration not stated) | – | 20 µM (active)
CCC1(c2ccccc2)C(=O)NC(=O)N(C)C1=O (configuration not stated) | -2.03% (inactive) | –
CCC(C)C(=O)O[C@@H]1C[C@@]2(C)C(c3ccoc3)OC(=O)CC23OC2(C)O[C@@]14[C@@]1(C)C(CC(=O)OC)C5(C)CC1(O)C(O)(C5OC(=O)C1(C)OC1C)C(OC(C)=O)[C@@]34O2 (some centres not stated) | 2.69% (inactive) | –
Cc1cccc2c3c(ccc12)C1=C(C(=O)C3=O)C(C)CO1 (configuration not stated) | – | 17.8 µM (active)
O=C(Nc1cccc(OC(=O)N2CCCCC2)c1)N1CCOCC1 | 0.604% (inactive) | –
CC(C)N(CC#CCC1(O)c2ccccc2-c2ccccc21)C(C)C | 3.69% (inactive) | –
O=C(O)CCn1cc(C=C2C(=O)NC(=S)NC2=O)c(-c2cccc(Br)c2)n1 | – | 10 µM (active)
CCCCCCN=C(CC)c1c(O)n(CCCC)c(=O)[nH]c1=O | -12.5% (inactive) | –
Cc1cccc(-n2c(O)c(/C=N/N3CCOCC3)c(=O)[nH]c2=S)c1 | 0.025% (inactive) | –
N#CC(C#N)=Cc1cc(O)c(O)c([N+](=O)[O-])c1 | – | inactive and 20 µM (active)
Cc1ccccc1N1C(=O)NC(=O)/C(=C\c2cc(C)n(C)c2C)C1=O | -4.17% (inactive) | –
COc1ccc(CN2CCN(c3ccccc3F)CC2)c(OC)c1 | -7.76% (inactive) | –
CCCCN1C2CCC1CC(OC(c1ccc(F)cc1)c1ccc(F)cc1)C2 (configuration not stated) | – | inactive
COc1ccccc1-c1[se]c2ccccc2c1I | 7.96% (inactive) | –
COc1ccc(C2Oc3c(I)c(OC)cc(OC)c3CC2O)cc1OC (configuration not stated) | 9.99% (inactive) | –
Clc1ccc2nc3c(c(-c4ccccc4)c2c1)CNCC3 | 11.2% (inactive) | –
O=C(Nc1cccc2ccccc12)N1CCC2(CC1)OCCO2 | -5.72% (inactive) | –
CC(=O)NBr | 5.46% (inactive) | –
CC(C)c1ccc(O)c(CN2CCN(c3ccccc3)CC2)c1 | – | 2 µM (active)
Fc1ccc(N2CCN(Cc3ccc4c(c3)OCO4)CC2)cc1 | -1.2% (inactive) | –
CC(C)(C)CC(=O)Nc1nnc(SCC(=O)NCc2cccs2)s1 | – | 17.8 µM (active)
O=C1N=c2ccccc2=C/C1=C\c1c(O)[nH]c(=S)[nH]c1=O | – | 2.51 µM (active)
